In PubChem BioAssay (NCATS):
Records with an inconclusive call do not appear. Entries that show only a call come without a potency. Active and inactive are the calls of the source. Calls follow the shape of the dose curve; as a rule, active = well fitted inhibition curve with a large enough effect; inconclusive = small, poorly fitted or top-dose-only effect; inactive = flat fitted curve, though single readings scatter.

What was measured:
Experiment in all cases: qHTS profiling for inhibitors of Plasmodium falciparum proliferation (AID 504749); also: nearly all actives have a fitted effect of over 60% in size
Settings in all cases: P. falciparum in erythrocytes, SYBR Green DNA, 72 h; series mostly up to 28.7 µM
[1] = system: CP262
Summary of the method: (§1)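 Three-day growth assay of blood-stage parasites in erythrocytes (0.3% parasitemia, 2.5% hematocrit) at 37 C, 5% CO2, quantified by SYBR Green DNA staining after overnight detergent lysis.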

[2] = system: CP286
Summary of the method: as §1

[3] = system: CP315
Summary of the method: as §1

[4] = system: CP329
Summary of the method: as §1

[5] = system: DFO2036
Summary of the method: as §1

[6] = system: ECU
Summary of the method: as §1

[7] = system: FAB9
Summary of the method: as §1

[8] = system: CP297
Summary of the method: as §1

[9] = system: CP305
Summary of the method: as §1

[10] = system: DIV14
Summary of the method: as §1

[11] = system: DIV17
Summary of the method: as §1

[12] = system: Dd2
Summary of the method: as §1

[13] = system: CP265
Summary of the method: as §1

[14] = system: CP266
Summary of the method: as §1

[15] = system: CP268
Summary of the method: as §1

[16] = system: CP269
Summary of the method: as §1

[17] = system: CP291
Summary of the method: as §1

[18] = system: CP325
Summary of the method: as §1

[19] = system: CP335
Summary of the method: as §1

[20] = system: DIV30
Summary of the method: as §1
Potency is read from the fitted curve at half-maximal effect.

Structure (SMILES) | outcome [1] | outcome [2] | outcome [3] | outcome [4] | outcome [5] | Potency [6] | outcome [7] | Potency [8] | Potency [9] | Potency [10] | Potency [11] | Potency [12] | Potency [13] | outcome [14] | outcome [15] | outcome [16] | outcome [17] | outcome [18] | Potency [19] | outcome [20]
Cc1cccc(C)c1OCC(C)N (stereo not given) | inactive | inactive | inactive | inactive | inactive | inactive | inactive | – | – | – | – | – | – | – | – | – | – | – | – | –
CC1=C(/C=C/C(C)=C/C=C/C(C)=C/C(=O)Nc2ccc(O)cc2)C(C)(C)CCC1 | – | – | – | – | – | – | – | 13.5 µM (active) | 15.1 µM (active) | 16.9 µM (active) | 16.9 µM (active) | 11.2 µM (active) | – | – | – | – | – | – | – | –
COCCCCC(=NOCCN)c1ccc(C(F)(F)F)cc1 | – | – | inactive | – | – | – | – | – | – | 6.75 µM (active) | 6.75 µM (active) | – | – | – | – | – | – | – | – | –
COc1ccccc1N1CCN(CCCNc2cc(=O)n(C)c(=O)n2C)CC1 | inactive | inactive | inactive | inactive | inactive | inactive | inactive | inactive | inactive | inactive | inactive | inactive | inactive | inactive | inactive | inactive | inactive | inactive | inactive | inactive
CC(=O)N[C@@H](CS)C(=O)O | inactive | inactive | inactive | inactive | inactive | inactive | inactive | inactive | inactive | inactive | inactive | inactive | inactive | inactive | inactive | inactive | inactive | inactive | inactive | inactive
O=C1Nc2ccc(Cl)cc2C(C#CC2CC2)(C(F)(F)F)O1 (stereo not given) | inactive | inactive | inactive | inactive | inactive | inactive | inactive | – | inactive | – | – | inactive | inactive | – | inactive | inactive | inactive | inactive | – | inactive
